Where “and” joins values, the source holds several entries; their conditions need not be identical. Identical values can stand only once. Calls of active or inactive are those of the source. The calls were made as follows: active = hit-call score of the fitted dose curve at least 0.9, where 1 is the maximum; inactive = score below 0.9.
Each compound was assayed on UDP glucuronosyltransferase (UGT1A1), UGT1A1 (gene 54658) (assay: LTEA_HepaRG_UGT1A1: Life Technologies and Expression Analysis (LTEA) Assay for UDP glucuronosyltransferase (UGT1A1) using HepaRG (AID 2283538)). Conditions: mRNA level, 48 h; actives raise or lower the signal.
Description: LTEA_HepaRG is a cell based, multiplexed-readout assay that uses HepaRG, a human liver cell line, with measurements taken at 48 hours after chemical dosing on a 96-well plate.LTEA_HepaRG_UGT1A1 is one of 102 assay component(s) measured in the LTEA HepaRG cell culture assay. It is a marker of Steatosis/NR mediated metabolism.Data from the assay component LTEA_HepaRG_UGT1A1 was analyzed into 1 endpoint. This assay endpoint, LTEA_HepaRG_UGT1A1, was analyzed with bidirectional fitting relative to DMSO as the negative control and baseline of activity. Using a type of inducible reporter, measures of mRNA induction for gain or loss-of-signal activity can be used to understand regulation of transcription factor activity. To generalize the intended target to other relatable targets, this assay endpoint is annotated to the transferase intended target family, where the subfamily is glucuronosyltransferase.
A total of 1060 chemcials from the ToxCast library were tested in eight-point concentration-response experiments. Cell culture and cytotoxicity assays were conducted at Thermo Fisher Scientific's Custom Services facility (Madison, WI). A single lot of human HepaRG cells (Thermo Fisher Scientific, Frederick, MD) was used for the cell culture experiments. 96-well format collagen type I coated plates of human HepaRG cells were prepared using established methods. Briefly, cryopreserved HepaRG cells were thawed, plated at a density of approximately 100,000 cells/well in HepaRG Thaw, Plate, and General Purpose media (HPRG770, Thermo Fisher Scientific), and incubated for 48 hours. 0.5% DMSO was selected as vehicle control to balance the requisite need of DMSO in HepaRG cultures to maintain differentiation (for example, baseline metabolism, proportions of hepatocytes vs. cholangiocytes), while enabling further hepatic receptor pathway activation (for example, PXR and CAR) in response to chemical exposure. 48 hours after plating, the culture medium was replaced with HepaRG Serum-Free Incudtion Media. Cells were exposed to each test chemical in duplicate and maintained in CO2 incubators for another 48 hours. Chemical plates were thawed to room temperature and 200x concentrations of treatment groups were prepared. 8-point conentration-reponse curves were made with the highest exposure at 100 uM, followed by half-log dilutions, all in 0.5% DMSO. Each test plate contained variouse controls, induction positive controls (1mM phenobarbital), cytotoxicity positive controls ([…] aflatoxin B1), vehicle controls (0.5% DMSO), and total lysis controls (0.5% DMSO). Cell morphology images were taken using an Essen IncuCyte FLR automated microscope, with six 96-well plates imaged in about 24 minutes. Images were captured and exported and JPEG files. Spent culture media was transfered to black-well plates for the LDH assay, and remaining media was sorted at -80 C for later use. Cells were treated with RLT buffer and frozen until shipped for gene expression analysis. Total RNA was isolated from the cell suspension in 75 uL of Buffer RLT (Qiagen, Germantown, MD 20874) by Quintiles/Expression Analysis (Durham, NC) using a custom isolation procedure. Total RNA from each plate well was transferred to a preamplification plate. Fluidigm's 96.96 Dynamic ArrayTM (Fluidigm, Amsterdam, the Netherlands) technology was used for gene expression analyses by quantitative reverse transcription polymerase chain reaction (qRT-PCR, performed by Quintiles/Expression Analysis, Durham, NC)89. Standard TaqManTM Assays (Applied Biosystems/ThermoFisher Scientific, Foster City, CA) were used to assess the expression of 93 genes selected based on their selectivity and sensitivity to important hepatic receptors known to be modulated by environmental chemicals; importance in human hepatocyte functionality; and hepatotoxicity. […]

Structure (SMILES) | AC50 | outcome
Cc1ccc(-c2c(Cl)nc(C#N)n2S(=O)(=O)N(C)C)cc1 | 37.4 µM (active) | –
CC1=C(C(=O)Nc2ccccc2)SCCO1 | 50 µM (active) | –
N#CC(CCc1ccc(Cl)cc1)(Cn1cncn1)c1ccccc1 (stereo not given) | 74.9 µM (active) | –
N#Cc1cc(Br)c(O)c(Br)c1 | 17 µM (active) | –
COC(=O)N(OC)c1ccccc1COc1ccn(-c2ccc(Cl)cc2)n1 | 82.4 µM (active) | –
CO/C=C(/C(=O)OC)c1ccccc1Oc1cc(Oc2ccccc2C#N)ncn1 | 88.7 µM (active) and 87.6 µM (active) and 83.3 µM (active) | –
CCCN(CCC)c1c([N+](=O)[O-])cc(S(N)(=O)=O)cc1[N+](=O)[O-] | 7.17 µM (active) and 86.5 µM (active) and 89.5 µM (active) | –
CC(C)C1(C)N=C(c2nc3ccccc3cc2C(=O)O)NC1=O (stereo not given) | – | inactive
N#Cc1nn(-c2c(Cl)cc(C(F)(F)F)cc2Cl)c(N)c1S(=O)C(F)(F)F (stereo not given) | 37.6 µM (active) | –
COc1ccc(C(c2ccc(OC)cc2)C(Cl)(Cl)Cl)cc1 | 12 µM (active) | –
CCCCNC(=O)n1c(NC(=O)OC)nc2ccccc21 | 18.6 µM (active) | –
CCON=C(CC)C1=C(O)CC(c2c(C)cc(C)cc2C)CC1=O (stereo not given) | 27.9 µM (active) | –
CCCCNC(=O)OCC#CI | 24.9 µM (active) | –
CNC(=S)S | – | inactive
COc1nc(NC(C)C)nc(NC(C)C)n1 | 11.4 µM (active) | –
CC(C)(C)c1ccc(CSc2cnn(C(C)(C)C)c(=O)c2Cl)cc1 | – | inactive
C=CCC1=C(C)C(OC(=O)C2C(C=C(C)C)C2(C)C)CC1=O (stereo not given) | – | inactive
COC(=O)C(C)Oc1ccc(Oc2ccc(Cl)cc2Cl)cc1 (stereo not given) | 20.7 µM (active) | –
CCCCC(CC)COC(=O)c1ccccc1C(=O)OCC(CC)CCCC (stereo not given) | 9.29 µM (active) | –
CS/C(C)=N/OC(=O)N(C)SN(C)C(=O)O/N=C(\C)SC | 29.1 µM (active) | –

Structure (SMILES) | AC50 | outcome
C=CCC1=C(C)[C@@H](OC(=O)[C@@H]2[C@@H](C=C(C)C)C2(C)C)CC1=O | – | inactive
O=C(O)c1nc(Cl)ccc1Cl | – | inactive
Cc1cc(Cl)ccc1OCC(=O)O | – | inactive
COc1cnc(OC)n2nc(NS(=O)(=O)c3c(OCC(F)F)cccc3C(F)(F)F)nc12 | 19 µM (active) | –
CC(Oc1ccc(Cl)cc1Cl)C(=O)O (stereo not given) | – | inactive
CC(C)Oc1cc(-n2nc(C(C)(C)C)oc2=O)c(Cl)cc1Cl | 1.41 µM (active) | –
CCOP(=S)(OCC)SCn1c(=O)oc2cc(Cl)ccc21 | – | inactive
CCNc1nc(Cl)nc(NCC)n1 | 3.7 µM (active) | –
CN(C)C(=S)SSC(=S)N(C)C | – | inactive
CCNc1nc(Cl)nc(NC(C)C)n1 | 18.1 µM (active) | –
COP(=S)(OC)Oc1nc(Cl)c(Cl)cc1Cl | – | inactive
CC1COC(Cn2cncn2)(c2ccc(Oc3ccc(Cl)cc3)cc2Cl)O1 (stereo not given) | 50 µM (active) | –
C=CC1(C)OC(=O)N(c2cc(Cl)cc(Cl)c2)C1=O (stereo not given) | 22.7 µM (active) | –
Cc1c(F)c(F)c(COC(=O)C2C(/C=C(\Cl)C(F)(F)F)C2(C)C)c(F)c1F (stereo not given) | – | inactive
OC(c1ccc(Cl)cc1)(c1cncnc1)c1ccccc1Cl (stereo not given) | 91.1 µM (active) | –
CCCCOC(=O)c1ccccc1C(=O)OCCCC | – | inactive
COP(N)(=O)SC (stereo not given) | – | inactive
Fc1ccc(Oc2ccnc3cc(Cl)cc(Cl)c23)cc1 | 13.3 µM (active) | –
CNC(=O)ON=CC(C)(C)SC | – | inactive
CCCC1COC(Cn2cncn2)(c2ccc(Cl)cc2Cl)O1 (stereo not given) | 35.8 µM (active) | –

From PubChem BioAssay (EPA / NIEHS)
